# About 83,000 compounds went through this panel and 20% of them were active in at least one assay; those are over-represented in the sample as a whole.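 Single-concentration screen, 48 h exposure, 96-well plates. Endpoint: percent growth. Below 10 = active.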 Activity calls are given as the source filed them.
# Test system: HCC-2998 colon
# Assay: NCI-60 one-dose screen, 48 h (100 = growth as untreated, 0 = no growth, -100 = all killed)
# Conditions: 10 µM unless noted
# Protocol: Growth inhibition of the HCC-2998 human tumor cell line is measured as a screen for anti-cancer activity. Cells are grown in 96 well plates and exposed to the test compound for 48 hours. Compounds are tested at a single concentration, which is 10^-5 M for most compounds. The reported endpoint is percent growth (GI% or GIPRCNT), where numbers from 0 - 100% represent growth inhibition, and numbers from -100% - 0 represent cell death. For example, a value of 40 represents 60% growth inhibition. A value of 0 means no net growth occurred over the course of the experiment. A value of -40 indicates 40% of cells at the beginning of the experiment died by the end of the experiment. A value of -100 means all cells are dead at the end of the experiment.
# NCI-60 Human Tumor Cell Lines Screen was performed using the standard one-dose NCI protocol, which is described in more detail at https://dtp.cancer.gov/discovery_development/nci-60/default.htm.
# Compounds with GIPRCNT values below 10 were considered active. Activity score was based on GIPRCNT using the following formula: […]
# Score is 0 for GIPRCNT values of 100 or above, 50 for GIPRCNT values of 0, and 100 for GIPRCNT values of -100.
row,SMILES,growth
1,COc1ccc(/C=C/C(=O)c2ccc(NC(=O)CSc3nnc(-c4ccc(OC)c(OC)c4)n3-c3ccccc3)cc2)cc1,94.9% (inactive)
2,Nc1c(C(=O)c2ccccc2)sc2nc(-c3cc4ccccc4o3)cc(-c3ccc(Cl)cc3)c12,108% (inactive)
3,C=C1C(=O)O[C@H]2[C@H]1CC/C(COC(=O)CCCCCCC(=O)OC/C1=C/CC[C@@]3(C)O[C@H]3[C@H]3OC(=O)C(=C)[C@@H]3CC1)=C\CC[C@@]1(C)O[C@@H]21,89.3% (inactive)
4,COc1ccc(C2CC(c3ccc(OC)cc3O)=NN2c2ccc(S(N)(=O)=O)cc2)cc1 (stereo not given),54.4% (inactive)
5,C#CCN1C(=O)c2ccccc2N(CC#C)C12CCN(Cc1cn(CC(=O)Nc3ccccc3C(N)=O)nn1)CC2,100% (inactive)
6,C=C1C(=O)O[C@H]2[C@H]1CC/C(COC(=O)c1c[nH]c3ccccc13)=C\CC[C@@]1(C)O[C@@H]21,-80.9% (active)
7,O=C(Nc1ccccc1)NS(=O)(=O)c1c[nH]c(=S)[nH]c1=O,114% (inactive)
8,C=C(C)[C@@H]1CCC=C2CC[C@]3(C)[C@H](CC[C@@H]4[C@@]5(C)CCCNC(C)(C)[C@@H]5CC[C@]43C)[C@H]21,5.32% (active)
9,N#Cc1c(-c2ccc(F)cc2)nc(N=Nc2c(O)[nH]c3ccccc23)nc1N1CCOCC1,96.2% (inactive)
10,COc1cc(F)c(-c2nc3c(C)cccc3n2Cc2c(F)cccc2F)c(F)c1,82.1% (inactive)
11,O=C(O)CCNC1CCCCC1,86.4% (inactive)
12,Cc1cc(NC(=O)CNc2nc(Oc3ccc(F)cc3)nc(-c3ccc(F)cc3)n2)ccc1Cl,102% (inactive)
13,COC(=O)/C=C1\SC(=Nc2ccc(C(F)(F)F)cc2)N(CCc2c[nH]c3ccccc23)C1=O,-90.6% (active)
14,CC(=O)Oc1ccc(O)cc1,123% (inactive)
15,COc1cccc2c1-c1ccccc1C2=O,30.8% (inactive)
16,O=C(CN1N=C(c2ccc(F)cc2)CCC1=O)Nc1nc2ccccc2s1,95.7% (inactive)
17,COc1cc2cc(c1Cl)N(C)C(=O)C[C@H](OC(=O)[C@H](C)N(C)C(=O)CCS)C[C@]1(C)O[C@H]1[C@H](C)[C@@H]1C[C@@](O)(NC(=O)O1)[C@H](OC)/C=C/C=C(\C)C2,8.58% (active)
18,Cc1ccc(C(=O)/C(=C/c2ccc([N+](=O)[O-])cc2)S(=O)Cc2ccccc2)cc1 (stereo not given),74.8% (inactive)
19,CC(=O)Nc1ccc2c(c1)Cc1cc(F)ccc1-2,94.3% (inactive)
20,CC(=O)c1cc2c(N)c(C(=O)Nc3ccccn3)sc2nc1C,84.6% (inactive)

row,SMILES,growth
1,Cc1cc(C)nc(NS(=O)(=O)c2ccc(Nc3ccc4c5c(n(CCCN(C)C)c(=O)c4c3)-c3ccccc3C5=O)cc2)n1,73.6% (inactive)
2,N#Cc1ccc(Oc2ccc3ccc(=O)oc3c2)cc1,104% (inactive)
3,COc1cc(C2=NN(C=O)C(c3cccc(Nc4ccnc5cc(C(F)(F)F)ccc45)c3)C2)cc(OC)c1OC (stereo not given),70.1% (inactive)
4,C#C[C@@]1(O)[C@@H](CO)O[C@@H](n2cc(Cl)c3c(N)ccnc32)[C@@H]1O,85.4% (inactive)
5,O=C1[C@@H](OS(=O)(=O)CC(F)(F)F)[C@H](c2ccc(F)cn2)N1c1cc2c3ccccc3ccc2c2ccccc12,105% (inactive)
6,C=C1C(=O)O[C@H]2[C@H]1CC/C(COC(=O)c1cn(C)c3ccccc13)=C\CC[C@@]1(C)O[C@@H]21,34.9% (inactive)
7,CC(C)(C)c1ccc(O)c(Cc2cc(C(C)(C)C)ccc2O)c1,103% (inactive)
8,COc1ccc(OCC(=O)OC(C)C)cc1,103% (inactive)
9,S=C(Nc1ccccc1)c1ccccn1,98.7% (inactive)
10,O=C1NCc2ccc3c(-c4cccc(Cl)c4)c[nH]c3c21,25.3% (inactive)
11,COc1ccccc1C(=O)/C=C/c1cc2cccc(OC)c2[nH]c1=O,-84.7% (active)
12,COc1ccc(-c2cn(-c3ccc(Cl)cc3)c(=S)[nH]2)cc1OC,79.2% (inactive)
13,CCOC(=O)NCCc1nc2c([nH]1)c(=O)n(C)c(=O)n2C,99.7% (inactive)
14,CC1CCCN(CCCCCOc2ccc3oc4ccc(Cl)cc4c(=O)c3c2)C1 (stereo not given),78.3% (inactive)
15,O=S(=O)(Nc1nccs1)c1ccc(Nc2nc(-c3ccncc3)cs2)cc1,120% (inactive)
16,CC(=O)Nc1nc2c(c(N)c1C#N)C(c1cccc(Cl)c1)C1=C(CCCC1=O)N2c1sc2c(c1C#N)CCCC2 (stereo not given),45.7% (inactive)
17,N#Cc1c(-c2ccc(F)cc2)nc(N=Nc2c(O)[nH]c3ccc(Cl)cc23)nc1N1CCOCC1,96.7% (inactive)
18,CCCCCOC(=O)c1ccccc1O,109% (inactive)
19,CC(C)(C)CC(C)(C)Cc1ccc(OCCOCC[N+](C)(C)Cc2ccccc2)cc1,-10% (active)
20,OCCNc1nc(NCCO)nc(Nc2ccc(C3=NN(c4cc(Cl)cc(Cl)c4)C(c4ccc(C(F)(F)F)cc4)C3)cc2)n1 (stereo not given),45.1% (inactive)

# — PubChem BioAssay (NCI)
